Screening data as filed in PubChem BioAssay.
SARS PLpro yeast – inhibitors of SARS-CoV papain-like protease in yeast; S. cerevisiae expressing SARS-CoV PLpro, growth rescue; Potency, µM (highest dose often 32.9 µM), hits mostly activators; hit rate 0.19% among 330,000; AID 485353; calls by dose curve; also: nearly all actives have a fitted effect of over 55% in size
Shiga inhibitor – Shiga toxin inhibition | Vero cells, Shiga toxin protein synthesis inhibition reporter | inhibition, % at 38.7 µM | hit rate 9.2% among 290,000 | AID 2315; in the data active = inhibition mostly above about 28%, no sharp cut-off; inactive = mostly below about 43%
Cycloheximide cs – counter-screen for Shiga toxin inhibitors: cycloheximide protein synthesis inhibition; cell reporter, cycloheximide protein synthesis inhibition counterscreen; max response, %; hit rate 12% among 300,000; AID 2314; in the data active = max response mostly above about 13%, no sharp cut-off; inactive = mostly below about 14%; also: read at 38.3 µM for the half of the compounds with a filed dose
Pf growth 48h – P. falciparum growth inhibition at 48 hours (one generation); P. falciparum luciferase growth in erythrocytes, 48 h; Potency, µM (titrated, usually from 28.7 µM), usual class: inhibitors; hit rate 5.9% among 310,000; AID 504832
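Luciferase-expressing parasites in RBCs, 2% Hct / 0.1% parasitemia final; RPMI 1640 + 0.5% Albumax; 37 C, 5% CO2, one generation; luminescence read-out, lower signal = inhibition.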
AMA1 RON2 block – inhibitors of Plasmodium falciparum AMA1-RON2 interaction | AlphaScreen AMA1-biotinylated RON2 peptide binding | Potency, µM (doses to about 58.2 µM), actives largely listed as inhibitors | hit rate 0.2% among 360,000; also: nearly all actives have a fitted effect of over 45% in size
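AMA1 (3D7) with his tag at 25 nM final met compounds first, then biotinylated RON2 peptide at 25 nM; detection used donor plus acceptor beads, 10 µg/mL apiece, read by AlphaScreen after 30 min at room temperature.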
Pf growth 96h – P. falciparum growth inhibition at 96 hour, primary screen for plastid delayed-death inhibitors; P. falciparum luciferase reporter growth, 96 h; Potency, µM (top dose mostly 28.7 µM), usual class: inhibitors; hit rate 6.9% among 320,000; AID 504834
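P. falciparum expressing integrated firefly luciferase grown in erythrocytes (2% hematocrit, 0.05% parasitemia final) with compounds for 96 hours at 37 C, 5% CO2. Growth inhibition read as loss of luminescence after adding luciferase detection reagent.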
Numbers stand for hits; - = inactive; ? = inconclusive; . = no result given; [ ] = dose if it differs, or a comment. A selection: hits, their analogues and other compounds. The true share with any hit is near 19%. Unless noted, calls follow the shape of the dose curve; as a rule, active = well fitted curve in the direction sought with a large enough effect; inconclusive = small, poorly fitted or top-dose-only effect, or another doubt; inactive = no such curve, though single readings can be large; an effect the other way counts as inactive or inconclusive.

SMILES	SARS PLpro yeast	Shiga inhibitor	Cycloheximide cs	Pf growth 48h	AMA1 RON2 block	Pf growth 96h
O=C(NC(=S)Nc1ccc2c(c1)C(=O)c1ccccc1C2=O)c1ccc(F)cc1	-	103	72	-	.	-
COc1ccc(C(=O)N=c2sc3c(C)ccc(OC)c3n2C)cc1	-	66	37	-	-	-
CC(NC(=O)c1ccncc1)c1ccc(Cl)cc1Cl (stereo not drawn)	-	-	-	-	-	-
COc1ccccc1NC(=O)C(C)OC(=O)CCCOc1ccccc1 (stereo not drawn)	-	.	.	-	-	-
O=C(Cn1c(=O)c(=O)n(Cc2ccccc2)c2ccc(Cl)cc21)Nc1cccc(F)c1	-	-	-	-	-	13µM
CC(C)(O)C#Cc1ccc(C(=O)Nc2ccc3c(c2)OCO3)s1	-	107	58	-	-	?
COc1cc(OC)cc(C(=O)Nc2ccccc2-c2nnn(CC(N)=O)n2)c1	-	-	-	?	-	-
CC(C)(C)c1nn2cnnc2n(/N=C/c2ccccc2)c1=O	-	-	-	-	-	-
O=S(=O)(Nc1ncnc2scc(-c3ccc(F)cc3)c12)c1cc(F)ccc1F	-	-	-	-	-	-
O=C(Nc1ccccc1)c1cccc(C(F)(F)F)c1	-	33	11	-	-	-
COc1cc(C=O)ccc1OCCSc1ccc(Cl)cc1	-	70	22	-	-	-
CC(=O)c1ccc(OCC(=O)Nc2cccc(S(=O)(=O)N3CCCC3)c2)cc1	-	.	.	?	-	4.15µM
CC1(C)Cc2cccc(OCC(=O)NCc3cccs3)c2O1	-	.	.	?	-	-
O=C(Nc1cccc(C(F)(F)F)c1)c1cccnc1N1CCN(c2ccccc2)CC1	-	-	-	-	30µM	.
CCn1c(SCC(=O)c2ccc(Cl)cc2)nnc1-c1cccs1	-	-	-	.	-	-
COc1ccc(NS(=O)(=O)c2cccc(C(=O)NCCCN3CCOCC3)c2)cc1	-	.	.	?	-	?
Cc1ccc(F)c(S(=O)(=O)NC(=O)C2(C)CCN2C(=O)C2(c3ccc(Cl)cc3)CCC2)c1 (stereo not drawn)	.	.	.	.	-	.
Cc1nnc(SC(C)C(=O)NCC2CCCO2)n1-c1ccccc1 (stereo not drawn)	-	-	-	-	-	-
CCN1/C(=C/C=C/c2sc3ccccc3[n+]2CC)Sc2ccccc21	.	.	.	0.33µM	?	0.15µM
CCOc1cc(CNCCc2c[nH]c3ccccc23)cc(Cl)c1OC	-	-	-	?	?	6.6µM
Cc1ccc(C(=O)NC(=C(Cl)Cl)S(=O)(=O)c2ccc(Cl)cc2)cc1	-	87	48	-	-	-
O=C(c1ccc(Cl)cc1Cl)N1CCc2ccccc21	-	-	-	?	-	-
O=C(COC(=O)Cc1ccc(S(=O)(=O)N2CCOCC2)s1)Nc1ccccc1Cl	-	.	.	.	-	.
COc1ccc(CCn2c(=N)c(S(=O)(=O)c3ccc(C)cc3)cc3c(=O)n4ccccc4nc32)cc1	-	-	-	5.22µM	-	3.7µM
O=C(Cn1cnc2ccccc2c1=O)NCCC(=O)Nc1ccc(F)cc1	-	-	-	-	-	-
SMILES	SARS PLpro yeast	Shiga inhibitor	Cycloheximide cs	Pf growth 48h	AMA1 RON2 block	Pf growth 96h
CC(=O)Nc1ccc(N(C(=O)c2ccco2)C(C(=O)NC2CCCC2)c2cccs2)cc1 (stereo not drawn)	-	-	-	?	-	?
Cc1ccc(NC(=S)NCC23C=CC(O2)C2C(=O)N(c4ccc(C)cc4)C(=O)C23)cc1 (stereo not drawn)	-	-	56	?	-	?
CC(=O)c1c(C)[nH]c(C(=O)Nc2ccc(C)c(S(=O)(=O)N(C)C)c2)c1C	-	-	-	-	-	-
Cc1cc(Nc2ccc3ccccc3c2)n2ncnc2n1	-	-	-	0.131µM	-	-
CN(NS(=O)(=O)c1ccccc1)C(=O)c1ccccc1	.	.	.	.	-	.
COC(=O)c1ccccc1NC(=O)Nc1ccc(Br)cn1	-	-	-	-	-	-
CCOC(=O)N1CCN(C(=O)CNS(=O)(=O)c2c(C)cc(C)cc2C)CC1	-	-	-	-	-	?
COc1cc(C(C)=O)ccc1Oc1ncnc2c1cnn2-c1ccc(F)cc1	-	106	54	-	-	-
CC(=O)c1cc2cccc(OC3(C)CCN(Cc4ccc(-c5ccccn5)cc4)C3)c2o1 (stereo not drawn)	.	.	.	.	-	.
Cc1ccc(-c2nc3ccc(Br)cn3c2Cc2ccccc2)cc1	.	.	.	.	-	.
C/C(=N\NC(=O)c1cc(-c2ccco2)nc2ccccc12)c1cccnc1	-	-	-	?	-	?
COc1ccc2c(C)c(CC(=O)N3C[C@H]4C[C@@H](C3)c3cccc(=O)n3C4)c(=O)oc2c1OC	-	-	-	?	-	?
CCOC(=O)c1ccc(NC(=O)CSCc2ccco2)cc1	-	32	13	?	-	?
COc1ccc(Cl)cc1C(=O)CSc1nnnn1C	-	-	-	-	-	-
COc1ccc(N2CCN(CCNC(=O)c3c(C)cc(=O)oc3C)CC2)cc1	-	-	-	12µM	-	?
O=C(CSc1ccccn1)NCc1ccc2c(c1)OCO2	-	-	11.8	-	-	?
Cc1ccc(-c2nc3ncccc3o2)cc1NC(=O)C(C)C	-	-	-	?	-	-
CC(=O)N(Cc1ccc(F)cc1)C1=C(NCCc2ccccc2)C(=O)c2ccccc2C1=O	-	-	-	.	?	0.0037µM
O=C(COC(=O)c1ccccc1SCC(=O)N1CCCC1)NC1CCCCC1	-	.	.	-	-	?
Cc1ccc(C2(C)NC(=O)N(CC(=O)Nc3cc(S(=O)(=O)N4CCCCC4)ccc3OC(C)C)C2=O)cc1 (stereo not drawn)	-	.	.	?	-	?
COCCCNC(=O)C1CCC(CNS(=O)(=O)c2ccc(Cl)cc2)CC1 (stereo not drawn)	-	-	-	-	-	-
CCC(CC)C(=O)Nc1cccc(/C(C)=N\NC(=O)c2ccc(C)s2)c1	-	-	14	-	-	-
O=C(C[n+]1ccc2ccccc2c1)Nc1cc(C(F)(F)F)ccc1Cl	-	-	-	1.3µM	-	?
COc1ccccc1NC(=O)C(C)OC(=O)c1cc2ccccc2[nH]1 (stereo not drawn)	-	.	.	9.3µM	-	?
C[C@H](CO)N1C[C@H](C)[C@H](CN(C)Cc2cccc(O)c2)OCc2ccccc2-c2c(n(C)c3ccccc23)C1=O	.	.	.	.	-	.
SMILES	SARS PLpro yeast	Shiga inhibitor	Cycloheximide cs	Pf growth 48h	AMA1 RON2 block	Pf growth 96h
O=C(Nc1ccc(F)c(Cl)c1)c1ccc2sc([C@H]3C[C@H](O)[C@@H](CO)O3)nc2c1	.	.	.	.	-	.
CC(C)(CO)NCc1ccccc1OCC(=O)Nc1ccccc1	-	-	24.3	-	-	.
CCC(C)Nc1nc2c(c(=O)[nH]c(=O)n2C)n1CCOc1ccccc1 (stereo not drawn)	-	-	-	?	-	?
Nc1ccc(-c2nc3ccc(N)cc3[nH]2)cc1	-	-	24	-	?	?
Cc1cc(OCC(=O)N(C)Cc2ccccc2)ccc1Cl	-	23.7	27.7	-	-	?
S=c1ncc2[nH]c(=S)[nH]c2[nH]1	.	.	.	.	-	.
COC(=O)C1=C(c2ccc(OCc3ccccc3)cc2)C[C@@H]2CC[C@H]1N2C(=O)NCc1ccc(C(C)(C)C)cc1	.	.	.	.	-	.
CCCCC1=CC2=C(c3ccco3)C(=O)C(C)(OC(=O)c3ccc(OC)cc3)C(=O)C2=CN1CCCCO (stereo not drawn)	-	-	-	?	-	?
Cc1cc(=O)oc2cc(OCC(=O)N3CCN(C(=O)c4ccco4)CC3)ccc12	-	-	-	-	-	-
COc1cccc(C(=O)NCC(=O)N2CCC(C)CC2)c1	-	-	24.7	-	-	-
CC(OC(=O)CNC(=O)COc1ccccc1)C(=O)N(C)Cc1ccccc1 (stereo not drawn)	-	.	.	-	-	-
Cc1cc(OCc2cc(C(=O)N(C)C3CCOCC3)no2)cc(C)c1Cl	-	126	86	-	-	-
